The text below walks through data of PubChem BioAssay (NCI).

Test systems include SK-MEL-2 melanoma; EKVX NSCLC; SN12C renal; UO-31 renal; TK-10 renal; ACHN renal; CAKI-1 renal; A498 renal; CCRF-CEM leukemia; MOLT-4 leukemia; SR leukemia; RPMI-8226 leukemia; OVCAR-5 ovarian; SK-OV-3 ovarian; IGROV1 ovarian; OVCAR-3 ovarian; HS 578T breast; NCI/ADR-RES ovarian; OVCAR-8 ovarian; OVCAR-4 ovarian.
Holding throughout (experiment): NCI-60 one-dose screen, 48 h (100 = growth as untreated, 0 = no growth, -100 = all killed)
Details in all cases: 10 µM unless noted

SMILES strings stand for the structures. The panel holds about 83,000 compounds, 20% with a hit somewhere; the sample as a whole holds those more often.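 Values shown are percent growth following 48 h exposure of cells in 96-well plates to a single concentration of compound; below 10 was considered active.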 Values without a mark were called inactive. Activity calls are given as the source filed them.

`O=C(CSc1nnc(-c2ccc(-c3nc4ccc(Cl)cc4[nH]3)cc2)o1)Nc1ccccc1`: the growth in the assay with SK-MEL-2 melanoma is 54.5%; in the assay on EKVX NSCLC, 21.1%; in the assay on SN12C renal, 4.03% (active); in the assay with UO-31 renal, 60.6%; in the assay on TK-10 renal, 114%; with ACHN renal, -56.4% (active). In addition, the growth with CAKI-1 renal is -33.5% (active); in the assay with A498 renal it was 130%; in the assay with CCRF-CEM leukemia it was 41.5%; in the assay with MOLT-4 leukemia, 10.7%; in the assay on SR leukemia, 10.9%; in the assay on RPMI-8226 leukemia, 45.6%. For the same molecule, the growth was 49.9% in the assay with OVCAR-5 ovarian; 66.3% in the assay with SK-OV-3 ovarian; 70.8% with IGROV1 ovarian; 43.4% in the assay on OVCAR-3 ovarian; 40.6% in the assay on HS 578T breast; 31.7% with NCI/ADR-RES ovarian.
In the case of `CC(C)(C)OC(=O)N1CCC2(CC1)Oc1ccccc1[C@H]1CC(c3ccc(Br)cc3)=NN12`, the growth with SK-MEL-2 melanoma was 71.9%; in the assay on EKVX NSCLC it was 56.6%; in the assay with SN12C renal it was 71.2%; with UO-31 renal it was 43%; in the assay with TK-10 renal, 131%; in the assay on ACHN renal, 60%. For the same molecule, the growth with CAKI-1 renal was 41.1%; with A498 renal, 98.7%; in the assay with CCRF-CEM leukemia, 58.2%; with MOLT-4 leukemia, 47%; in the assay on RPMI-8226 leukemia it was 56.2%; in the assay on OVCAR-8 ovarian, 83.3%. In addition, the growth with OVCAR-5 ovarian was 122%; in the assay with OVCAR-4 ovarian it was 65%; with SK-OV-3 ovarian, 79.1%; with IGROV1 ovarian, 58.7%; in the assay on OVCAR-3 ovarian, 77.1%; in the assay with HS 578T breast, 91.5%. In addition, the growth with NCI/ADR-RES ovarian was 83.7%.
Turning to `COc1ccc2[nH]c(=O)c(CSc3ccccc3Nc3nccc(-c4ccc5c(c4)OCO5)n3)cc2c1`, the growth was 95.6% with SK-MEL-2 melanoma; 88% with EKVX NSCLC; 89.4% in the assay with SN12C renal; 75.8% in the assay on UO-31 renal; 99.7% with TK-10 renal; 90.4% in the assay on ACHN renal. For the same molecule, the growth in the assay with CAKI-1 renal was 68.5%; in the assay with A498 renal it was 107%; with MOLT-4 leukemia, 50.1%; with SR leukemia, 67.3%; in the assay with RPMI-8226 leukemia, 68.2%; in the assay on OVCAR-5 ovarian it was 103%. For the same molecule, the growth with OVCAR-4 ovarian was 61.1%; in the assay on SK-OV-3 ovarian it was 112%; in the assay on IGROV1 ovarian, 87.4%; with OVCAR-3 ovarian it was 92.3%; in the assay on HS 578T breast it was 89.4%; in the assay with NCI/ADR-RES ovarian it was 74.3%.
`N#C/C(=C/c1ccc(Cl)cc1)c1nnc(NC(=O)c2ccc(-n3c(=O)[nH]c4ccccc4c3=O)cc2)s1`: the growth is 91.6% in the assay on SK-MEL-2 melanoma; 86% in the assay with EKVX NSCLC; 61.1% with SN12C renal; 77.8% in the assay with UO-31 renal; 114% with TK-10 renal; 84.3% with ACHN renal. The growth is 95.5% in the assay on CAKI-1 renal; 116% with A498 renal; 94.9% in the assay on MOLT-4 leukemia; 62.7% with SR leukemia; 70.4% in the assay with RPMI-8226 leukemia; 83.9% in the assay with OVCAR-5 ovarian. The growth was 75.3% in the assay with OVCAR-4 ovarian; 85% with SK-OV-3 ovarian; 84.6% in the assay on OVCAR-3 ovarian; 34.1% with HS 578T breast; 81.5% in the assay on NCI/ADR-RES ovarian.
For the molecule `Cc1ccc(C2CC(c3ccc(NC(=O)Nc4ccccc4)cc3)=NN2c2ccc(S(C)(=O)=O)cc2)cc1` (configuration not stated), the growth with SK-MEL-2 melanoma is -13.7% (active); in the assay with EKVX NSCLC it was -2.75% (active); in the assay on SN12C renal, -94% (active); in the assay on UO-31 renal it was 3.37% (active); in the assay with TK-10 renal, 21.7%; with ACHN renal, -44.4% (active). The growth was -16.3% (active) in the assay on A498 renal; 9.5% (active) with CCRF-CEM leukemia; 20.3% in the assay with MOLT-4 leukemia; 15.5% in the assay on SR leukemia; -0.47% (active) with RPMI-8226 leukemia; 7.91% (active) in the assay on OVCAR-8 ovarian. The growth in the assay with OVCAR-5 ovarian was -51.3% (active); in the assay with OVCAR-4 ovarian, 17.6%; in the assay on SK-OV-3 ovarian it was 26.8%; in the assay with IGROV1 ovarian, -28.1% (active); in the assay on OVCAR-3 ovarian, -2.63% (active); in the assay with HS 578T breast, 21.3%. Further, the growth in the assay with NCI/ADR-RES ovarian is -35.3% (active).
In the case of `Cc1nc(Nc2ccccn2)sc1C1=NNC(c2ccccc2F)C1` (configuration not stated), the growth in the assay on SK-MEL-2 melanoma was 62.1%; in the assay with EKVX NSCLC, 72.4%; in the assay with SN12C renal, 57.9%; in the assay with UO-31 renal it was 48%; in the assay with TK-10 renal, 119%; with ACHN renal it was 56.5%. The growth in the assay on A498 renal is 101%; with CCRF-CEM leukemia, 19.1%; in the assay with MOLT-4 leukemia it was 25.4%; in the assay on SR leukemia it was 12.4%; in the assay on RPMI-8226 leukemia it was 30.4%; in the assay with OVCAR-8 ovarian it was 68%. The growth is 82.8% in the assay with OVCAR-5 ovarian; 74.8% with OVCAR-4 ovarian; 98.3% in the assay with SK-OV-3 ovarian; 64.2% with IGROV1 ovarian; 24.8% in the assay on OVCAR-3 ovarian; 87.6% in the assay with HS 578T breast. Besides, the growth in the assay with NCI/ADR-RES ovarian was 20.9%.
As for `CCC(=O)c1cc(C(=O)OC)c2ccc3c4ccccc4ccc3n12`, the growth in the assay on SK-MEL-2 melanoma was 105%; in the assay with EKVX NSCLC, 83.6%; in the assay on SN12C renal, 57.9%; in the assay on UO-31 renal, 52.9%; in the assay with TK-10 renal it was 63.9%; with ACHN renal, 0.659% (active). Also, the growth is 136% in the assay with A498 renal; 97.8% in the assay on CCRF-CEM leukemia; 94.8% in the assay on MOLT-4 leukemia; 68.3% in the assay with SR leukemia; 84.9% with RPMI-8226 leukemia; 71.5% in the assay on OVCAR-8 ovarian. For the same molecule, the growth was 73.8% with OVCAR-5 ovarian; 1.22% (active) in the assay with OVCAR-4 ovarian; 122% in the assay with SK-OV-3 ovarian; 70.2% in the assay on IGROV1 ovarian; 67.5% with OVCAR-3 ovarian; 63.3% in the assay on HS 578T breast. In addition, the growth with NCI/ADR-RES ovarian was 76.6%.
For `Cc1ccc(C(=O)Nc2cc(-n3ccnc3C)cc(C(F)(F)F)c2)cc1C#Cc1cnc2cccnn12`, the growth with SK-MEL-2 melanoma is -64.1% (active); in the assay on EKVX NSCLC it was 3.81% (active); in the assay on SN12C renal, -8.57% (active); in the assay on UO-31 renal it was 0.162% (active); in the assay on TK-10 renal, 11.6%; in the assay with ACHN renal, -6.55% (active). The growth in the assay on A498 renal is -18.4% (active); in the assay on CCRF-CEM leukemia, 5.01% (active); with MOLT-4 leukemia, 4.23% (active); in the assay on SR leukemia it was -17.9% (active); with RPMI-8226 leukemia, -14.8% (active); in the assay on OVCAR-8 ovarian, 18.5%. Further, the growth with OVCAR-5 ovarian was 7.14% (active); with OVCAR-4 ovarian, 15.6%; with SK-OV-3 ovarian, -0.287% (active); in the assay with IGROV1 ovarian it was 4.66% (active); with HS 578T breast, -25.9% (active); in the assay on NCI/ADR-RES ovarian, 4.26% (active).
